Holding throughout (experiment): NCI-60 one-dose screen, 48 h (100 = growth as untreated, 0 = no growth, -100 = all killed)
Holding throughout (settings): 10 µM unless noted

The subject of assay [1] is HCT-15 colon.
Assay [2] relates to HT29 colon.
Assay [3] concerns SNB-75 CNS.
Assay [4] relates to SNB-19 CNS.
For assay [5], the system named is U251 CNS.
In assay [6] the test system is PC-3 prostate.
In assay [7] the test system is UACC-62 melanoma.
For assay [8], the system named is LOX IMVI melanoma.
Assay [9] relates to SK-MEL-28 melanoma.
The test system of assay [10] is SK-MEL-5 melanoma.

Molecules are shown by their SMILES. The panel holds about 83,000 compounds, 20% with a hit somewhere; the sample as a whole holds those more often.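 Interpretation: 100, growth as untreated; towards 0, rising growth inhibition; 0, no net growth; 0 to -100, cell death. Compounds scoring below 10 were considered active.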 Unmarked numbers belong to inactive results. Activity calls are given as the source filed them.

For 13 molecules, growth results are on record in PubChem BioAssay (NCI).

For the molecule `Oc1cccc2ccc(N/N=C/c3cc(CN4CCCCC4)c(O)c4ncccc34)nc12`, the growth in assay [1] was 20.6%; in [2], 14.7%; in assay [3], 27.4%; in [4] it was 19.9%; in assay [5] it was -1.42% (active); in [6] it was 5.8% (active). Further, the growth in [7] is 8.94% (active); in assay [8], -58.4% (active); in assay [9] it was 23%.

`CCC1C(=O)COC1=O` (configuration not stated): the growth in [1] is 103%; in assay [2], 62.7%; in [3], 91%; in assay [4] it was 99.3%; in assay [5] it was 85%; in [6], 74.3%. The growth in [10] was 102%; in assay [8], 93.2%; in assay [9] it was 112%.

Regarding `C=C1C(=O)O[C@H]2[C@H]1CC/C(COC(=O)NCCc1c[nH]c3ccccc13)=C\CC[C@@]1(C)O[C@@H]21`, the growth in assay [1] is -9.58% (active); in [2], -39.8% (active); in assay [3], 61.3%; in assay [4], 56.9%; in assay [5], 59.9%; in assay [6] it was 35.1%. Moreover, the growth in assay [10] was 12.8%; in [8], -63.2% (active); in assay [9] it was -17.6% (active).

`COc1ccc(-c2nc3c(c(C)nn3-c3ccc(F)cc3)c(=O)[nH]2)cc1`: the growth in [1] was 83%; in [2] it was 58.6%; in [3], 11.1%; in assay [4], 75%; in assay [5], 44%; in assay [6] it was 78.1%. Also, the figures for the growth in assay [10], in [8] and in assay [9] were 79.1%, 75.2% and 96.8%, respectively.

Regarding `COc1ccc(-c2n[nH]nc2-c2cc3ccccc3s2)cc1O`, the growth is 20% in assay [1]; 29.9% in assay [2]; 35.5% in assay [3]; 27.6% in [4]; 15.8% in assay [5]; 16% in [6]. Also, the growth is 33.7% in assay [7], 20.6% in assay [8] and 38.4% in [9].

With `CCOC(=O)C1OC1(c1ccccc1)c1ccccc1` (configuration not stated), the growth was 109% in assay [1]; 107% in assay [2]; 108% in assay [3]; 107% in assay [4]; 100% in [5]; 98.7% in assay [6]. Also, the growth was 98% in assay [7], 113% in assay [8] and 119% in assay [9].

Take `COc1cc(/C=N/Nc2ncnc3c2c(C)nn3-c2ccc(F)cc2)ccc1O`: the growth was 81.1% in [1]; 92.3% in assay [2]; 82.5% in assay [3]; 93.3% in assay [4]; 94.4% in assay [5]; 73% in [6]. Further, the figures for the growth in assay [10], in assay [8] and in assay [9] were 56.6%, 81% and 107%, respectively.

As for `COc1cc2c(cc1-c1c(C)noc1C)ncc1nc(C3CC3)n([C@H](C)COC(F)F)c12`, the growth was 23.9% in assay [1]; 17.3% in [2]; 34.3% in assay [3]; 60.1% in assay [4]; 52.8% in [5]; 39.1% in assay [6]. Further, the growth in assay [7] is 25.5%; in assay [8], 15.5%; in assay [9], 63.5%.

As for `COc1cc(/C=C/c2cc(/C=C/c3ccc(O)c(OC)c3)n(-c3ccc(Cl)cc3)c(=O)n2)ccc1O`, the growth in assay [1] was 85.4%; in [2] it was -5.09% (active); in assay [3] it was 69.7%; in assay [4] it was 91%; in assay [5], 75.5%; in assay [6], 77.3%. Further, the growth in assay [7] was 80.6%; in [8], 61.6%; in [9], 81.6%.

Take `COc1ccc(-c2cc(-c3cccs3)n(N=O)c(=O)c2C#N)cc1`: the growth was 129% in assay [1]; 107% in [2]; 88.9% in [3]; 99.1% in [4]; 112% in [5]; 104% in [6]. Moreover, the growth was 95.4% in assay [7], 96.3% in assay [8] and 124% in assay [9].

Consider `COc1cc(NC(C)CN(CC(C)C)C(C)C)c2ncccc2c1` (configuration not stated), for which the growth in assay [1] was 101%; in assay [2], 97.5%; in assay [3] it was 80.4%; in [4], 116%; in assay [5], 100%; in [6] it was 80.5%. Moreover, the growth in assay [7] was 106%; in [8], 94.7%; in assay [9] it was 122%.

`O=C1CCCC=CC[C@H]2C=C(Cl)C(=O)C2=CC[C@H](CCCCC(F)(F)F)OC(=O)CCCC=CC[C@H]2C=C(Cl)C(=O)C2=CC[C@H](CCCCC(F)(F)F)OC(=O)CCCC=CC[C@H]2C=C(Cl)C(=O)C2=CC[C@H](CCCCC(F)(F)F)O1`: the growth is 68.6% [6.25 µM] in assay [1]; 42.2% [6.25 µM] in assay [2]; 95.9% [6.25 µM] in assay [3]; 65.2% [6.25 µM] in assay [4]; 36.4% [6.25 µM] in assay [5]; 71.9% [6.25 µM] in [6]. Moreover, the growth in assay [10] is 59.4% [6.25 µM]; in assay [8], 18.7% [6.25 µM]; in [9] it was 71.8% [6.25 µM].

Regarding `CC1(C)c2ccccc2C(=O)C1(Br)Cc1ccccc1` (configuration not stated), the growth was 71.3% in [1]; 67.4% in assay [2]; 78.8% in assay [3]; 81.1% in [4]; 91% in assay [5]; 77.4% in assay [6]. Also, the growth in assay [7] is 78.3%; in assay [8], 78.7%; in [9], 95.8%.
